ULK1 inh = human ULK1 kinase inhibition, primary screen; O75385; AlphaScreen Atg13 phosphorylation by ULK1, luminescence; inhibition, % at 5.96 µM; hit rate 1.9% among 30,000; in the data active means inhibition above about 43%;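 further: 0% = median of compound wells and 100% = no enzyme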
Target sequence (O75385 whole entry, looked up): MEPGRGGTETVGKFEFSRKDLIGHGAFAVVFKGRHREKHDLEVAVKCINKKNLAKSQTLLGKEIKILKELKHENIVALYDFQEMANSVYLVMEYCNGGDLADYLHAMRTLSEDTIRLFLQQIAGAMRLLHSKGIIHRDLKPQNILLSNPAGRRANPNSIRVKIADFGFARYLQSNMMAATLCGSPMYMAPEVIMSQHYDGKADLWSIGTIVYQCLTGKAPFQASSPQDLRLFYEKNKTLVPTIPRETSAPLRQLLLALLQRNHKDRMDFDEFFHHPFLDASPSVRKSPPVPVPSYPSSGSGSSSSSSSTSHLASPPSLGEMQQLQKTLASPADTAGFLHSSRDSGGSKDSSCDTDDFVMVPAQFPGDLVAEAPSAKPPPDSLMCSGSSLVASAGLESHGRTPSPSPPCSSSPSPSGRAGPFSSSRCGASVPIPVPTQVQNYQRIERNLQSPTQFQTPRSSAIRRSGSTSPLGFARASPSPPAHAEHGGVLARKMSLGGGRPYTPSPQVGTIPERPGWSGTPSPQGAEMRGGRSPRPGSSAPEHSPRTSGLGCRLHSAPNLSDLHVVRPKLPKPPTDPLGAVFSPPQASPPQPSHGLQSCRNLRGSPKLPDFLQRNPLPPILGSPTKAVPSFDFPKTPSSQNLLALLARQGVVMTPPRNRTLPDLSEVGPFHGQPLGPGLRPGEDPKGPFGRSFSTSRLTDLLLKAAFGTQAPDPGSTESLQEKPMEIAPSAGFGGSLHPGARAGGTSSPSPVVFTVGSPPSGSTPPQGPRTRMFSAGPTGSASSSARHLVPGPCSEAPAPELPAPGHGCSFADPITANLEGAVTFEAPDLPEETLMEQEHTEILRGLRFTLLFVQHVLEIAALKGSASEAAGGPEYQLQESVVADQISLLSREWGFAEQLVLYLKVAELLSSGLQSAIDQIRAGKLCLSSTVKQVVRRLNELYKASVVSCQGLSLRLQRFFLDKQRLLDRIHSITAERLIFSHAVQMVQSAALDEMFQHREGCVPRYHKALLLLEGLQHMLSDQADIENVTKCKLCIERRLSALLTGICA
ASK1 inh = human ASK1 kinase inhibition, primary screen. hit rate 0.99% among 22,000. AlphaScreen MKK6 phosphorylation by ASK1, luminescence. AID 1159602. inhibition, % at 7.44 µM; in the data active means inhibition above about 35%;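 further: 0% = median of compound wells and 100% = no enzyme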
Active calls of the source: *. Sampled rows, rich in hits. Any-hit rate of the full collection: about 2.5%.

Screening CCCc1cc(=O)[nH]c(-n2nc(C)cc2NC(=O)Cc2cccc3ccccc23)n1 returned ULK1 inh 5.
Screening Cn1cc(-c2ccc3cnc(Nc4ccccc4)cc3c2)cn1 returned ULK1 inh 66* and ASK1 inh -30.
c1cc(OCCN2CCCCC2)cc(-c2n[nH]c3ccc(-c4ncn[nH]4)cc23)c1 was read as ULK1 inh 45* and ASK1 inh -12.
`CN(C)CCOc1cc(-c2cn[nH]c2)ccc1NC(=O)OCc1ccccc1` gave ULK1 inh -6 and ASK1 inh -2.
`CC(C)n1cnc2c(NC3CC3)nc(Nc3ccc(-n4ccnc4)cc3)nc21` gave ULK1 inh 36 and ASK1 inh -2.
Screening O=C(NC1CCN(Cc2ccccc2)CC1)c1csc(NCc2cccnc2)n1 returned ULK1 inh 1 and ASK1 inh -6.
Cn1cc(-c2ccc3cnc(Nc4ccc(-n5cnc(N6CCOCC6)n5)cc4)nc3c2Cl)cn1 was read as ULK1 inh 47* and ASK1 inh -18.
FC(F)(F)c1ccc(Cn2cnc3c(NCc4cccc(C(F)(F)F)c4)nc(N4CCc5ccccc5C4)nc32)cc1 was read as ULK1 inh 22 and ASK1 inh -5.
`COc1cc(NC(=O)c2ccc3nc(Nc4ccc5ncccc5c4)sc3c2)cc(OC)c1OC` gave ULK1 inh 3 and ASK1 inh 8.
For Cc1ccc(-c2ncn(-c3ccc(Nc4ncc(Cl)c(-c5cnn(C)c5)n4)cc3)n2)cn1 the results were ULK1 inh 7 and ASK1 inh 16.
For c1ccc(CN2CCC(Nc3nccc(Nc4ccc(N5CCOCC5)cc4)n3)CC2)cc1 the results were ULK1 inh 14 and ASK1 inh 16.
For CN(C)CC(=O)Nc1cccc(CNC(=O)Nc2ccc(-c3cn[nH]c3)cc2)c1 the results were ULK1 inh 96* and ASK1 inh 12.
`Cc1ncn(-c2ccc(Nc3ncc4cccc(-c5cnn(CC6CC6)c5)c4n3)cc2)n1` gave ULK1 inh 64* and ASK1 inh 3.
For COc1ccc(-c2nc3ncnc(Nc4ccc(NC(C)=O)cc4)c3[nH]2)cn1 the results were ULK1 inh -7 and ASK1 inh 9.
Screening CC(C)n1cnc2c(NC3CC3)nc(Nc3ccc(N4CCOCC4)cc3)nc21 returned ULK1 inh 20 and ASK1 inh -3.
COc1ccc(Nc2nc(Nc3ccc(OCCN4CCCCC4)cc3)c3ncn(C(C)C)c3n2)cc1 was read as ULK1 inh 57* and ASK1 inh 33.
Screening CS(=O)(=O)Nc1ccc(-c2ccnc(Nc3ccc(N4CCC(O)CC4)cc3)n2)cc1 returned ULK1 inh 75* and ASK1 inh -16.
Oc1ccc(CCNc2nc(Nc3ncccn3)nc3nc[nH]c23)cc1 was read as ULK1 inh 8 and ASK1 inh -6.
CCCNc1cc(C)nc(N2CCN(Cc3ccc4c(c3)OCO4)CC2)n1 was read as ULK1 inh 11 and ASK1 inh 11.
For O=C(Nc1nc(CC(=O)N2CCN(c3ccccc3Cl)CC2)cs1)NC1CCCC1 the results were ULK1 inh -14.
`O=C(Cc1cn(-c2ccc(NCc3ccc4c(c3)OCO4)nn2)c2ccccc12)NC1CCN(Cc2ccccc2)CC1` gave ULK1 inh 2 and ASK1 inh 14.
`CCc1cc(=O)[nH]c(-n2nc(C)cc2NC(=O)c2ccccc2SC)n1` gave ULK1 inh 5.
For Cc1cc(NC2CC2)nc(Nc2cccc(N(C)C)c2)n1 the results were ULK1 inh -6 and ASK1 inh 19.
Screening O=C(Nc1ccc(N2CCOCC2)cc1)c1cc(NCCCN2CCCC2=O)nc2ccccc12 returned ULK1 inh 51* and ASK1 inh -9.
Screening CCCCC(=O)Nc1ccc(Nc2nc(C)cc(N3CCCC3)n2)cc1 returned ULK1 inh -15.
Screening Cc1ncn(-c2ccc(Nc3ncc4cccc(-n5cccn5)c4n3)cc2)n1 returned ULK1 inh 45* and ASK1 inh -23.
Screening CCN(CC)N=Nc1ccc(S(=O)(=O)NC(=O)OC)cc1 returned ULK1 inh 9.
c1ccc(Nc2ccnn2-c2ccnc(Nc3ccc(N4CCOCC4)cc3)c2)cc1 was read as ULK1 inh -13 and ASK1 inh 34.
For COc1cc(NC(=O)c2ccnc(-c3ccc(N4CCN(C)CC4)cc3)c2)cc(OC)c1OC the results were ULK1 inh 5 and ASK1 inh 11.
Screening Cc1[nH]cnc1CN1CCc2c(c3ccccc3n2C)C1=O returned ULK1 inh 78*.
CNC(=O)c1ccccc1Nc1cc(Nc2ccc(-c3cncnc3)cc2)ncc1C(F)(F)F was read as ULK1 inh 70* and ASK1 inh -7.
`CCN(CC)c1nc(Nc2ccccc2)nc(N2CCN(Cc3ccc4c(c3)OCO4)CC2)n1` gave ULK1 inh -7 and ASK1 inh 13.
For c1cc(-c2ccc3nonc3c2)nc(Nc2ccc(N3CCOCC3)cc2)n1 the results were ULK1 inh 0 and ASK1 inh 14.
`COc1cc(Nc2nc(NCCN(C(C)C)C(C)C)c3[nH]cnc3n2)cc(OC)c1OC` gave ULK1 inh 10 and ASK1 inh 5.

Source: PubChem BioAssay (The Scripps Research Institute Molecular Screening Center)
